This passage reports Euclidean distance results from the supplement of paper PMC10127200.

Where a name gives a salt, the structure may show the parent alone.

The test system of the assay is DU145. Briefly: Euclidean distance of Cell Painting phenotypic profile (signed KS, 77 features) to DMSO centroid (dimensionless distance); 5 or 10 uM (library dependent); higher = stronger phenotypic change vs DMSO (phenoactivity). Conditions: 48 h. The method in brief:
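Harmony extracted 77 features from 20X confocal images (9 fields/well) of stained cells, scoring each as a signed Kolmogorov-Smirnov statistic against same-plate vehicle wells. The cells, five cancer lines and a healthy fibroblast line, had received library compounds for 48 h at 10 or 5 uM depending on library, with 0.1% DMSO final. Phenoactivity is the Euclidean distance from each plate-position-corrected, correlation-weighted, top-dose replicate-averaged profile to the median vehicle profile.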
`CC[C@H]1OC(=O)[C@@](C)(F)C(=O)[C@H](C)[C@@H](O[C@@H]2O[C@H](C)C[C@H](N(C)C)[C@H]2O)[C@](C)(OC)C[C@@H](C)C(=O)[C@H](C)[C@H]2N(CCCCn3cc(-c4cccc(N)c4)nn3)C(=O)O[C@]12C` [Solithromycin] came in with an Euclidean distance of 1.57.

`CN1CCCC(n2nc(Cc3ccc(Cl)cc3)c3ccccc3c2=O)CC1` (centres undefined) [Azelastine HCl] came in with an Euclidean distance of 0.881.

Regarding `C[C@H](O)[C@H](O)[C@H]1CNc2[nH]c(N)nc(=O)c2N1` [Sapropterin Dihydrochloride], the Euclidean distance came out at 0.871.

In turn, `CN(C)c1ccc(C(=C2C=CC(=[N+](C)C)C=C2)c2ccc(N(C)C)cc2)cc1` [Crystal Violet] returned an Euclidean distance of 3.

The molecule `Cc1cccc(-c2[nH]c(C(C)(C)C)nc2-c2ccc3c(c2)OCO3)n1` returned an Euclidean distance of 0.978.

Take `CCCCC1=NC2(CCCC2)C(=O)N1Cc1ccc(-c2ccccc2S(=O)(=O)Nc2noc(C)c2C)c(COCC)c1`: the Euclidean distance was determined as 1.01.

`COC(c1ccccc1)(c1ccccc1)[C@H](Oc1nc(C)cc(C)n1)C(=O)O` [Ambrisentan] showed an Euclidean distance of 1.17.

`CCN1CCC[C@H]1CNC(=O)c1cc(S(N)(=O)=O)ccc1OC` [Levosulpiride] had an Euclidean distance of 1.14.

The molecule `CCCOC(C(=O)OC1CCN(C)CC1)(c1ccccc1)c1ccccc1` [Propiverine hydrochloride] yielded an Euclidean distance of 1.34.

In turn, `O=C(O)CCC(=O)c1ccc(-c2ccccc2)cc1` [Fenbufen] gave an Euclidean distance of 0.988.

`O=C(Nc1ccccc1Br)N[C@@H]1CCN(c2ccc(C(F)(F)F)cn2)C1`: the Euclidean distance was found to be 0.688.

`C[C@]12CC[C@H](O)CC1=CC[C@@H]1[C@@H]2CC[C@]2(C)C(n3cnc4ccccc43)=CC[C@@H]12` [Galeterone] yielded an Euclidean distance of 0.901.

`O=C1NC(=O)C(c2ccccc2)(c2ccccc2)N1` [Phenytoin] returned an Euclidean distance of 1.

For `O=C(O)CCCN1CCC(O[C@@H](c2ccc(Cl)cc2)c2ccccn2)CC1` [Bepotastine], the Euclidean distance turned out to be 0.573.

As to `CCC[C@@H]1C[C@@H](C(=O)N[C@@H]([C@H]2O[C@H](SC)[C@H](O)[C@@H](O)[C@H]2O)[C@@H](C)O)N(C)C1` [Lincomycin HCl], the Euclidean distance came out at 0.817.

Regarding `CCCCCCCN(CC)CCCC(O)c1ccc(NS(C)(=O)=O)cc1` (centres undefined) [Ibutilide Fumarate], the Euclidean distance stood at 1.13.

`CCCCCCCCCC(=O)OC1(c2ccc(Cl)cc2)CCN(CCCC(=O)c2ccc(F)cc2)CC1` [Haloperidol Decanoate]: the Euclidean distance amounted to 1.01.

In turn, `Nc1ccc(S(=O)(=O)c2ccc(N)cc2)cc1` [Dapson] came in with an Euclidean distance of 2.45.

Regarding `CC(=O)OCC(=O)[C@@]12N=C(C)O[C@@H]1C[C@H]1[C@@H]3CCC4=CC(=O)C=C[C@]4(C)[C@H]3[C@@H](O)C[C@@]12C` [Deflazacort], the Euclidean distance was 2.48.

Regarding `COCCNCCc1cccc(Nc2ncc3c(n2)-c2ccccc2[C@H](c2ccccc2F)C3)c1` [Derazantinib(ARQ-087)], the Euclidean distance is 5.6.

For `CC(C)/N=c1\cc2n(-c3ccc(Cl)cc3)c3ccccc3nc-2cc1Nc1ccc(Cl)cc1` [Clofazimine], the Euclidean distance was found to be 0.808.

`COc1ccc(Cl)cc1NC(=O)Nc1cc(C)nc2ccccc12` gave an Euclidean distance of 1.06.

As to `Cc1cccc(-c2[nH]c(C(C)(C)C)nc2-c2ccc3nccnc3c2)n1`, the Euclidean distance was found to be 0.741.

The molecule `O=S(=O)(O)c1cc(O)ccc1O` [Ethamsylate] returned an Euclidean distance of 0.74.

`CCOC(=O)c1ccc(N2NC(=O)C(=Cc3ccc([N+](=O)[O-])o3)C2=O)cc1` came in with an Euclidean distance of 1.17.

On to `CN(CCCCCCCCCCN(C)C(=O)Oc1cccc([N+](C)(C)C)c1)C(=O)Oc1cccc([N+](C)(C)C)c1` [Demecarium Bromide], for which the Euclidean distance was found to be 0.6.

`O=[N+]([O-])c1cn2c(n1)OC[C@@H](OCc1ccc(OC(F)(F)F)cc1)C2` returned an Euclidean distance of 0.837.

`COc1cc2nccc(Oc3ccc(NC(=O)C4(C(=O)Nc5ccc(F)cc5)CC4)cc3)c2cc1OC` [Cabozantinib malate (XL184)]: the Euclidean distance was determined as 1.3.

In turn, `Cc1cnc(Nc2ccc(N3CCN(C)CC3)cc2)nc1Nc1cccc(S(=O)(=O)NC(C)(C)C)c1` returned an Euclidean distance of 3.18.

For `Cc1cc(O)c(C(=O)N[C@@H](C(=O)N[C@@H]2C(=O)N3C(C(=O)O)=C(CSc4nnnn4C)CS[C@H]23)c2ccc(O)cc2)cn1` [Cefpiramide sodium], the Euclidean distance came out at 1.94.

On to `CCCCCCCCCCCCCCCCOP(=O)([O-])OCC[N+](C)(C)C` [Miltefosine], for which the Euclidean distance was determined as 1.17.

`CCCc1cc(=O)[nH]c(=S)[nH]1` [Propylthiouracil] displayed an Euclidean distance of 2.02.

`CC(NC(=O)c1ccccc1/N=C/c1c(O)ccc2ccccc12)c1ccccc1` (centres undefined) [Sirtinol] yielded an Euclidean distance of 0.686.

`N#C/C(=C(/N)Sc1ccc(N)cc1)c1ccccc1C(F)(F)F` returned an Euclidean distance of 0.889.

The molecule `CCOc1ccc(C[C@H]2NC(=O)CCSSC[C@@H](C(=O)N3CCC[C@H]3C(=O)N[C@@H](CCCN)C(=O)NCC(N)=O)NC(=O)[C@H](CC(N)=O)NC(=O)[C@H]([C@@H](C)O)NC(=O)[C@H]([C@@H](C)CC)NC2=O)cc1` [Atosiban Acetate] returned an Euclidean distance of 1.05.

`COC(=O)C1=CO[C@@H](O[C@@H]2O[C@H](CO)[C@@H](O)[C@H](O)[C@H]2O)[C@@H]2C(CO)=CC[C@H]12` [Geniposide] had an Euclidean distance of 1.03.

Take `C[N+](C)(C)NCCC(=O)[O-]` [Mildronate]: the Euclidean distance stood at 1.05.

In the case of `CNC(=O)c1ccccc1Nc1nc(Nc2ccc(N3CCOCC3)cc2OC)ncc1Cl`, the Euclidean distance came out at 2.18.

In the case of `OC[C@H]1O[C@@H](c2ccc(Cl)c(Cc3ccc(O[C@H]4CCOC4)cc3)c2)[C@H](O)[C@@H](O)[C@@H]1O`, the Euclidean distance turned out to be 1.39.
